The list is not random: actives were taken first. Their share in the collection is about 3.3%.
WRN helicase inh: WRN helicase (human) inhibition. Q14191. 360,000 compounds, 0.46% hits. AID 651768. WRN helicase unwinding, fluorescent forked duplex, kinetic. Potency, µM (doses to about 114 µM), hits mostly inhibitors; further: nearly all actives have a fitted effect of over 55% in size
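WRN at 20 nM final preincubated with compound 15 min at room temperature; reaction started with 100 nM fluorophore/quencher forked duplex oligonucleotide and 2 mM ATP final. Unwinding followed kinetically by red fluorescence (ex 525, em 598 nm).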
PLK1 PBD inh: blocks phosphopeptide binding to human PLK1 polo-box domain. AID 720504. Potency, µM, most hits filed as inhibitors. Plk1 PBD binding of FITC phosphopeptide, fluorescence polarization. 360,000 compounds, 2.8% hits. P53350; further: series mostly up to about 57 µM; nearly all actives have a fitted effect of over 65% in size
Target sequence (P53350 whole entry, looked up, the tested form may be a part): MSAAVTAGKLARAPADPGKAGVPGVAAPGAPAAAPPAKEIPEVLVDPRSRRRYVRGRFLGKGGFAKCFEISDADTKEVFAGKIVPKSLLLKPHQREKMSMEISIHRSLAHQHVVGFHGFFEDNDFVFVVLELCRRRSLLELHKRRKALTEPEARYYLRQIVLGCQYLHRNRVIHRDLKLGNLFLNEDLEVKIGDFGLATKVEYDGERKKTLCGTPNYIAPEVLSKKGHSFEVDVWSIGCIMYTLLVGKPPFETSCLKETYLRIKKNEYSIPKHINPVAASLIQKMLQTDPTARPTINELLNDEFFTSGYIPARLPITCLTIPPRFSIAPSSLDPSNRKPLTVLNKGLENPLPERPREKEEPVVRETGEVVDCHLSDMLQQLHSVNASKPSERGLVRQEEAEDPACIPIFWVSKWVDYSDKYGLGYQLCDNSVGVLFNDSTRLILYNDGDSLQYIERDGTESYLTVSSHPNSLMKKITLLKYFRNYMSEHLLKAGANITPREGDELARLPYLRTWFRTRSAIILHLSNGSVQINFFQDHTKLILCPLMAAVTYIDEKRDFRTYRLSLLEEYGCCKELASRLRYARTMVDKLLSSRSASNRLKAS
USP1-UAF1 inh: USP1/UAF1 (human) deubiquitinase inhibition; O94782; recombinant USP1/UAF1, Ub-Rhodamine cleavage fluorescence; Potency, µM (series often up to 57.1 µM), actives largely listed as inhibitors; 390,000 compounds, 0.23% hits; AID 743255; further: nearly all actives have a fitted effect of over 60% in size
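In this screen, compounds sit with the deubiquitinase complex (1nM) for 15 min at room temperature before Ub-Rho is added at 150nM final. Fluorescence rise is then followed for 6 reads every 60 seconds.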
USP2a block: blocks human ubiquitin-specific protease USP2a | Potency, µM (highest dose often 38.3 µM), actives largely listed as inhibitors | USP2 core, Ub-CHOP2 coupled fluorogenic reporter, 485/531 | 330,000 compounds, 0.01% hits | O75604
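Deubiquitinase activity read as fluorescence (485/531 nm) after Ub-CHOP2 cleavage activates the enterokinase reporter on its substrate; USP2 core 10nM, Ub-CHOP2 and substrate 25nM each, 30min compound preincubation then 60min RT; data normalized to NEM, curves fitted.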
PI5P4K alpha inh: blocks human PI5P4K alpha kinase activity. P48426. PI5P4Kalpha enzyme, ADP-Glo luminescence, 60 min; hits give low values. max response, %. 330,000 compounds, 1.2% hits. AID 652105; active means max response of -50% or lower; inconclusive means between -30% and -50%; inactive means -30% or higher; further: value at the top dose of about 77 µM
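Reactions run in 0.038 M HEPES pH 7.4, 0.28 mM EGTA, 0.1% CHAPS and 5% DMSO, with PI5P4Kalpha, substrate, compound and 5 microM ATP final, one hour at room temperature. Readout is ADP-Glo luminescence.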
Hits are given with their value; . = inactive; ? = inconclusive; / = not tested or not shown; [ ] = remark or other dose. Unless noted, the call rests on the fitted dose curve; in most records, active means well fitted curve in the direction sought with a large enough effect; inconclusive means small, poorly fitted or top-dose-only effect, or another doubt; inactive means no such curve, though single readings can be large; an effect the other way counts as inactive or inconclusive.

SMILES	WRN helicase inh	PLK1 PBD inh	USP1-UAF1 inh	USP2a block	PI5P4K alpha inh
CC1CC(C)CN(CCCNC(=O)c2ccc3c(c2)NC(=O)CS3)C1 (stereo not given)	.	29.9µM	.	.	.
COc1cccc(-c2nnc(SCC(=O)N3CCOCC3)o2)c1	.	23.8µM	.	.	.
O=C1/C(=C\c2cccc(O)c2)SC(=S)N1Cc1ccccc1	.	.	.	.	.
N#CCn1cnc2sc(-c3ccccc3)cc2c1=O	.[11.6 µM]	.	.	.	-52
CCc1nc(SCC(=O)O)c(C#N)c2c1CCCC2	.	.	.	.	.
COc1cccc(C(=O)N2CCN(Cc3cn[nH]c3-c3ccc(F)cc3F)CC2)c1	.	30µM	.	.	.
Cc1ccc(Cl)cc1NC(=S)Nn1cnnc1	.	11µM	.	.	.
Cc1occc1-c1nnc(SCC(=O)NCC2CCCO2)n1C (stereo not given)	.	30µM	.	.	.
O=c1oc2ccc(F)cc2cc1-c1nc(-c2cccs2)no1	/	/	.	/	/
CN(C(=O)c1cc2c(=O)oc3ccccc3c2s1)c1ccc(F)cc1	/	/	.	/	/
CNc1nc(NC#N)nc(SC)n1	.	29.9µM	.	.	.
COc1ccccc1NC(=O)c1ccccc1S(=O)(=O)c1ccccc1[N+](=O)[O-]	.	6µM	.	.	.
COc1ccccc1C1CC(c2ccc(Cl)cc2)Nc2ncnn21 (stereo not given)	.	27µM	.	.	.
Cc1oc2ccc(O)c(CN3CCCC3)c2c1C(=O)Nc1ccc(C(C)C)cc1	/	/	.	/	/
O=c1[nH]c2ccccc2nc1/C=C/c1ccc(Cl)cc1	?	3.4µM	.	.	?
Cc1nc(N2CCCC2)c2c(C(=O)N3CCN(c4cccc(C)c4C)CC3)c(C)oc2n1	/	/	.	/	/
Cn1nnc2c(N3CCN(c4cccc(Cl)c4)CC3)ncnc21	/	/	.	/	/
O=C(CSc1nccn1Cc1ccc(F)cc1)NCc1ccco1	/	/	.	/	/
Cn1c(=O)n(C)c2cc(S(=O)(=O)NCc3ccccc3)ccc21	.	.	.	.	.
O=C1CC(c2ccco2)CC2=C1C=Nc1ccccc1N2 (stereo not given)	.	.	.	.	.
Cc1ccc(N2CCN(C(=O)c3nn(C)c4c3CSc3ccccc3-4)CC2C)cc1 (stereo not given)	/	/	.	/	/
CCc1ccc(C2C(C#N)=C(N)SC(N)=C2C#N)s1	.	?	.	?	-75.4
COCC(=O)Nc1c(C(=O)Nc2ccc3c(c2)OCO3)oc2ccccc12	.	30µM	.	.	.
CCC(c1ccccc1)C(CC)c1cc(O)c(O)c(O)c1 (stereo not given)	45µM	6µM	.	/	.
CCOCCCNC(=S)NCCCNc1nc2c(C)cc(C)cc2cc1C#N	.	23.8µM	.	.	.
SMILES	WRN helicase inh	PLK1 PBD inh	USP1-UAF1 inh	USP2a block	PI5P4K alpha inh
Clc1ccc(-c2cc3ccccc3nc2N2CCCC2)cc1	.	.	.	.	.
CCc1cccc(NC(=O)CN2C(=O)COc3ccc(S(=O)(=O)Nc4ccccc4)cc32)c1	/	/	.	/	/
O=C(NC1CCCC1)C(c1cccnc1)N(CCc1ccccc1)C(=O)c1ccco1 (stereo not given)	.	.	.	.	.
CC1Cc2cc(S(=O)(=O)CCC(=O)Nc3ccc(F)cc3Cl)ccc2N1C(=O)C1CC1 (stereo not given)	/	/	.	/	/
Nc1nc(Nc2ccccc2)nc(NC2CCCCC2)c1[N+](=O)[O-]	79µM	.	.	.	.
CCn1nnc(NC(=S)NC(=O)c2ccc(-c3cccc(Cl)c3)o2)n1	.	21µM	.	.	?
C/C=C/c1ccc(O)c(OC)c1	.	?	.	.	.
COCC(=O)n1nc(NCc2ccc(OC)cc2)nc1NCc1ccc(OC)cc1	.	12µM	.	.	.
c1ccc(-c2n[nH]c(-c3ccccc3)c2-c2nc3ccccc3[nH]2)cc1	.	27µM	.	.	.
Cc1csc(N=Cc2ccc([N+](=O)[O-])o2)n1	?	.	.	/	-82
Cc1cc(S(=O)(=O)NCC(=O)O)ccc1F	.	21µM	.	.	.
Cc1cc(C(=O)OCC(N)=O)c(C)n1-c1ccccc1	.	23.8µM	.	.	.
COC(=O)c1sc(-c2ccc(Cl)cc2)cc1NC(=O)c1ccccc1C(=O)O	.	29.9µM	.	.	?
CCCn1c(SCC(=O)NCC2CCCO2)nc2c1c(=O)n(C)c(=O)n2C (stereo not given)	.	.	.	.	.
CCOC(=O)c1c(S(=O)(=O)N2CCCC(C(=O)NCc3ccccc3OC)C2)c(C)n(C)c1C (stereo not given)	/	/	.	/	/
Cc1ccc(NC(=O)c2ccccc2)cc1	.	.	.	.	.
Cc1cccc(NC(=O)CCN2CCN(c3ccccc3F)CC2)c1	/	/	.	/	/
COc1ccc(/C=N/Nc2nncc3ccccc23)cc1	.	.	.	.	.
COC1=C(Nc2ccc(C)cc2)C(=O)c2ccccc2C1=O	.	.	.	.	.
O=C(CN1C(=O)S/C(=C/c2cccn2-c2ccc(O)cc2)C1=O)N1CCCC1	.	.	.	.	.
Cc1nn(C)c(C)c1S(=O)(=O)N1CCCC(C(=O)NC2CCCCCC2)C1 (stereo not given)	.	27µM	?	.	.
Cc1ccccc1NC(=O)/C(C#N)=C/c1ccc[nH]1	.	.	.	.	.
COc1ccc(OC)c(-c2noc(N3CCN(c4cc(C)ccc4C)CC3)n2)c1	/	/	.	/	/
O=C(Nc1nc2cc3c(cc2s1)OCCO3)c1ccncc1	.	21µM	.	.	.

Assay outcomes deposited in PubChem BioAssay by National Center for Advancing Translational Sciences (NCATS).
